Reference: PubChem BioAssay (NCI)
About 83,000 compounds went through this panel and 20% of them were active in at least one assay; those are over-represented in the sample as a whole.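 Activity criterion: percent growth below 10, measured after cells in 96-well plates were exposed to a single compound concentration for 48 hours.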 Calls of active or inactive are those of the source.

Tests used:
Experiment in all cases: NCI-60 one-dose screen, 48 h (100 = growth as untreated, 0 = no growth, -100 = all killed)
Details in all cases: 10 µM unless noted
[1] = test system: NCI-H23 lung
[2] = test system: NCI-H226 lung
[3] = test system: NCI-H322M lung
[4] = test system: HOP-62 NSCLC
[5] = test system: NCI-H460 lung
[6] = test system: HOP-92 NSCLC
[7] = test system: NCI-H522 lung
[8] = test system: A549/ATCC NSCLC
[9] = test system: 786-0 renal
[10] = test system: COLO 205 colon

Measured: growth

O=C(/C=C/c1ccccc1)N(C1CCCCC1)C1CCCCC1
inactive: [1] 74.3% | [2] 84.7% | [3] 105% | [4] 131% | [5] 86.8% | [6] 84.3% | [7] 70.9% | [8] 73.8% | [9] 82.2% | [10] 99.9%

CCCc1cc(=O)oc2c(C(=O)CC(C)C)c(O)c(CC=C(C)C)c(O)c12
active: [1] -29.1% | [6] -25.5%
inactive: [2] 23.5% | [3] 22.3% | [4] 51.1% | [5] 15.8% | [7] 16% | [8] 23.8% | [9] 29.2% | [10] 50.3%

CCn1cc(C(=O)N/N=C/c2ccccc2)c(=O)c2cc(F)c(N3CCNC(C)C3)c(F)c21 (stereo not given)
active: [5] -73% | [7] -75.3% | [8] -83.9% | [9] -67.4% | [10] -74.4%
inactive: [1] 68.5% | [2] 87.4% | [3] 52.4% | [4] 68.6% | [6] 55.8%

COc1cc(-c2nccc3[nH]c(-c4cccc5[nH]ccc45)nc23)cc(OC)c1OC
inactive: [1] 26.8% | [2] 34% | [3] 64% | [4] 12.2% | [8] 17.3%
active: [5] 7.17% | [6] -2.13% | [7] -15.7% | [9] 7.27% | [10] -62.9%

CCn1cc(C(=O)N/N=C/c2cccc(F)c2)c(=O)c2cc(F)c(N3CCNC(C)C3)c(F)c21 (stereo not given)
inactive: [1] 76.2% | [2] 97.1% | [3] 83.4% | [4] 86.5% | [6] 51.2% | [10] 17.5%
active: [5] -79% | [7] -29.8% | [8] -66.6% | [9] -39.7%

COc1cc(-c2ccc[nH]2)[nH]c1/C=C1\N=C(C)C(CC(=O)OCC(C)(C)C)=C1C
active: [1] -46.8% | [2] -55.5% | [3] -49.7% | [4] -70.9% | [5] -67.3% | [6] -51.3% | [7] -62.8% | [8] -69.1% | [9] -88.1% | [10] -61.9%

NCCCNc1nc2ccccc2c2c(=O)c3cc(Cl)ccc3sc12
inactive: [1] 45.7% | [2] 93.1% | [3] 39.5%
active: [4] -82.9% | [5] -83.8% | [6] -7.36% | [7] -83.6% | [8] -18.4% | [9] 2.76% | [10] -83.6%

O=C(Nc1ccccc1O)c1ccc(CNc2ccnc(C(F)(F)F)c2)cc1
inactive: [1] 39.1% | [2] 68.9% | [3] 56.4% | [4] 60.3% | [5] 38.8% | [6] 78.2% | [7] 34.3% | [8] 56.5% | [9] 45.4% | [10] 112%

Cc1ccc(C2CC(c3cccc(Nc4ccncc4)c3)=Nc3c(N)nc(N)nc3N2)cc1 (stereo not given)
inactive: [1] 56% | [2] 88.9% | [3] 67.4% | [4] 86.4% | [5] 23.1% | [6] 49.8% | [7] 75.7% | [8] 28.3% | [9] 36.4% | [10] 52.3%

CN(C)c1ccc(CNCCO)cc1
inactive: [1] 107% | [2] 91.9% | [3] 104% | [4] 76.3% | [5] 105% | [6] 75.1% | [7] 43.5% | [8] 76% | [9] 86.1% | [10] 85.7%

OC1CSSC1Cn1cnc2c(Nc3ccc(OCc4cccc(F)c4)c(Cl)c3)ncnc21 (stereo not given)
inactive: [6] 139% | [9] 69.5%
active: [1] -69.4% | [2] 4.07% | [3] -27.8% | [4] -27.2% | [5] -6.17% | [7] -31.6% | [8] 3.03% | [10] -58.3%

O=C(Cc1ccc(/C=C/C(=O)c2ncc[nH]2)cc1)Nc1cc(F)c(F)c(F)c1
active: [9] 8.88%
inactive: [1] 32.2% | [2] 95.2% | [3] 72.8% | [4] 90.6% | [5] 28.2% | [6] 116% | [7] 49.1% | [8] 70.6% | [10] 64.9%

C[C@H](c1nc2ccc(C#N)cc2[nH]1)[C@H]1CC[C@H]2[C@@H]3CCC4=CC(=O)CC[C@]4(C)[C@H]3CC[C@]12C
inactive: [1] 59.7% | [2] 78.4% | [3] 94.4% | [4] 101% | [5] 64% | [7] 69.8% | [8] 63.9% | [9] 67.4% | [10] 79.2%
active: [6] -9.25%

O=[N+]([O-])c1c(O)c(Cl)cc(Cl)c1Cl
inactive: [1] 98.7% | [2] 94.4% | [3] 101% | [4] 97.9% | [5] 107% | [6] 83.3% | [7] 94.7% | [8] 93.1% | [9] 99.6% | [10] 116%

CCOC(=O)/C(=C(/C)NCC(C)C)c1cc(O)c(O)c2c(C)cc(=O)[nH]c12
inactive: [1] 51.4% | [2] 71.9% | [3] 62.5% | [4] 38.2% | [5] 23.1% | [6] 40.2% | [7] 26.8% | [8] 45.2% | [9] 47.4% | [10] 99.7%

Cc1ccc2c(/C=C/C(=O)c3cc(CN4CCOCC4)c(O)c4nc(C)ccc34)cc(CN3CCOCC3)c(O)c2n1
active: [1] -2.24% | [2] -13% | [4] -7.03% | [5] 7.83% | [7] -54.8% | [9] -31.9% | [10] -25.8%
inactive: [3] 17% | [6] 30.9% | [8] 11.3%

CCOC(=O)c1c(NC(=O)c2ccccc2)sc2c3c(ccc12)OCN(C)C3
active: [3] -11.3% | [5] -67.9% | [6] -4.6% | [7] -51.4% | [9] -79% | [10] -54.7%
inactive: [1] 12.8% | [2] 87.8% | [4] 52.2% | [8] 22.2%

O=C(Nc1ccc(Nc2ccncc2)cc1)c1ccc(Nc2ccnc3ccc([N+](=O)[O-])cc23)cc1
inactive: [1] 86.9% | [2] 89.8% | [3] 116% | [4] 113% | [5] 68.2% | [6] 87.7% | [7] 102% | [8] 94.7% | [9] 99.2% | [10] 131%

CC1(C)CC[C@]23CC[C@]4(C)[C@H](CC[C@@H]5[C@@]6(C)C/C(=C/O)C(=O)C(C)(C)[C@@H]6CC[C@]54C)[C@H]2[C@H]1OC3
inactive: [1] 99.1% | [2] 105% | [3] 105% | [4] 102% | [5] 107% | [6] 105% | [7] 90.6% | [8] 106% | [9] 106% | [10] 111%

Cc1cc(C)c2c(c1)N(C)c1ncnc(-n3c(C)nc4cc(C)ccc43)c1CC2C (stereo not given)
inactive: [1] 61.7% | [2] 61.6% | [3] 73.4% | [4] 43.7% | [5] 22.6% | [6] 11.2% | [7] 19.4% | [8] 26.3% | [9] 30.1% | [10] 54.1%

O=C(NN1C(=O)CSC1c1cccc([N+](=O)[O-])c1)c1ccc(NC(=O)c2ccccn2)cc1 (stereo not given)
inactive: [1] 94.4% | [2] 106% | [3] 90.5% | [4] 95.4% | [5] 102% | [6] 104% | [7] 95.3% | [8] 100% | [9] 96.9% | [10] 103%

CC(O)CNC(Cc1ccccc1)c1ccc2c(c1)OCO2 (stereo not given)
inactive: [1] 98.5% | [2] 90% | [3] 93.6% | [4] 60.9% | [5] 103% | [6] 67.2% | [7] 71.9% | [8] 84.6% | [9] 83% | [10] 71.4%

C=C(C)[C@@H]1CC[C@]2(C(=O)N3CCN(C)CC3)CC[C@]3(C)[C@H](CC[C@@H]4[C@@](C)(CCC(=O)O)[C@H](C(=C)C)CC[C@]43C)[C@@H]12
inactive: [1] 95.4% | [2] 93.3% | [3] 98.5% | [4] 95.5% | [5] 78% | [6] 78.6% | [7] 73.5% | [8] 65.7% | [9] 90.2% | [10] 94.3%

COc1ccc(C(=O)/C=C/c2ccccc2)cc1S(N)(=O)=O
inactive: [1] 79.6% | [2] 82.5% | [3] 71.4% | [4] 86.9% | [5] 53.6% | [6] 95.7% | [7] 76% | [8] 65.7% | [9] 64.6% | [10] 98.2%

COc1ccc(Nc2ncc(I)c(NCCCNC(=O)C3CCC3)n2)cc1
inactive: [7] 52.2%
active: [1] 8.39% | [2] 5.32% | [3] 6.78% | [4] -21.3% | [5] 8.88% | [6] -7.19% | [8] -37.6% | [9] 9.69% | [10] -59.3%

O=C(NCCCCO)c1cncnc1Nc1ccc2c(ccn2Cc2cccc(F)c2)c1
inactive: [1] 97.6% | [2] 100% | [3] 72.9% | [4] 94.4% | [5] 101% | [6] 92.1% | [7] 76.9% | [8] 84.4% | [9] 92.4% | [10] 97.7%
